Measurements: PubChem BioAssay (EPA / NIEHS)
Activity calls are given as the source filed them. Rule for the calls: active = hit-call score of the fitted dose curve at least 0.9, where 1 is the maximum; inactive = score below 0.9.

Each molecule was assayed on Interferon-gamma inducible Protein 10 (IP10), CXCL10 (gene 3627) (assay: BSK_KF3CT_IP10: BioMAP Diversity Plus: KF3CT Assay for Interferon-gamma inducible Protein 10 (IP10) Biomarker Activity (AID 2283068)). Conditions: primary human keratinocytes with fibroblasts; actives raise or lower the signal.
Experimental: BSK_KF3CT is a cell-based, multiplexed-readout assay that uses keratinocytes and foreskin fibroblasts, a human skin primary cell co-culture, with measurements taken at 24 hours after chemical dosing in a 96-well plate.BSK_KF3CT_IP10 is an assay component measured in the BSK_KF3CT assay. It measures IP-10 antibody related to regulation of gene expression using ELISA technology.Data from the assay component BSK_KF3CT_IP10 was analyzed into 1 assay endpoint. This assay endpoint, BSK_KF3CT_IP10, was analyzed with bidirectional fitting relative to DMSO as the negative control and baseline of activity. Using a type of binding reporter, gain or loss-of-signal activity can be used to understand changes in the signaling as they relate to the gene CXCL10. Furthermore, this assay endpoint can be referred to as a primary readout, because this assay has produced multiple assay endpoints where this one serves a signaling function. To generalize the intended target to other relatable targets, this assay endpoint is annotated to the cytokine intended target family, where the subfamily is chemotactic factor.
The levels of cell surface (or secreted, indicated by the prefix "s") biomarker endpoints were measured by ELISA. Overt cytotoxicity to cells in confluent adherent cultures (all systems other than the BT system) was assessed by measuring total protein levels using sulforhodamine B (SRB) staining in parallel cultures at the time of biomarker measurements, indicated as SRB endpoints. For proliferation assays for adherent cell types, individual cell types are cultured at sub-confluence and relative cell numbers quantified by SRB staining at time points optimized for each system (48 h: 3C and CASM3C systems; 72 h: BT and HDF3CGF systems; 96 h: SAg system). SRB was performed by staining cells with 0.1% SRB after fixation with 10% TCA and reading wells at 560 nm.Viability and proliferation of PBMC (T cells) was quantified by Alamar Blue reduction for the SAg and BT systems. For PBMC viability (referred to as PBMC Cytotoxicity within the assay endpoint names), cells were plated (75,000/well in a 96-well plate) and then chemical samples added for 1 h before addition of activators, SEB and TSST-1 (20 ng/mL final concentration each). Cells were incubated for 90 h. Then, Alamar Blue (20 uL/well) (Invitrogen, Cat DAL1100) was added for 6 h, and the plates were read with a fluorescence microplate reader at 546/580 nm (excitation/emission). For PBMC proliferation, cells were plated and activated as above but incubated for only 16 h prior to addition of Alamar Blue. Plates were read after 6 h.

Q: How did the outcome turn out when `C=CCCCCCCCCC(=O)O` was run?
A: The outcome was “inactive”.

Q: `C1=CCCC=CCCC=CCC1` was tested. Which outcome did it give?
A: Its outcome is “inactive”.

Q: With `CCC(C)(C)C(=O)O[C@H]1C[C@@H](C)C=C2C=C[C@H](C)[C@H](CC[C@@H]3C[C@@H](O)CC(=O)O3)[C@H]21` as the molecule, how does the AC50 read?
A: The AC50 was 34.3 µM (active).

Q: How did the outcome turn out when `COC(=O)c1ccccc1O` was run?
A: Its outcome is “inactive”.

Q: `CCOC(=O)c1ccc(C2CCC(NC[C@H](O)COc3ccc(O)c(NS(C)(=O)=O)c3)CC2)cc1` (stereo not given in full) was tested. Which outcome did it give?
A: Its outcome is “inactive”.

Q: Which outcome does the source give for `CCNc1ccccc1` here?
A: The outcome was “inactive”.

Q: For `CC1(C)C(=O)N(Br)C(=O)N1Br`, which outcome is on record?
A: Its outcome is “inactive”.

Q: `CC/C(=C\C(=N/O)C(N)=O)C(C)[N+](=O)[O-]` (stereo not given) was tested. Which outcome did it give?
A: Its outcome is “inactive”.

Q: How did the AC50 turn out when `CC(C)c1cccc(C(C)C)c1N1C(=O)c2ccc(O)cc2C1=O` was run?
A: Its AC50 is 26 µM (active).

Q: For `Cn1cnc([N+](=O)[O-])c1Sc1ncnc2nc[nH]c12`, which outcome is on record?
A: The outcome was “inactive”.

Q: Which outcome does the source give for `Nc1cccc(N)c1` here?
A: The outcome was “inactive”.

Q: For `CCCCCCCCCCCCc1ccccc1`, which outcome is on record?
A: Its outcome is “inactive”.

Q: How did the AC50 turn out when `CCOc1cccc(-n2cc(C(=O)N3CCN(c4cc(C(=O)O)c5ccccc5c4)CC3)nc2-c2ccc(C)cc2)c1` was run?
A: Its AC50 is 29.2 µM (active).

Q: With `CC(C)=CCC/C(C)=C\CO` as the molecule, how does the outcome read?
A: The outcome was “inactive”.

Q: How did the outcome turn out when `CN(C)c1ccc(Cc2ccc(N(C)C)cc2)cc1` was run?
A: The outcome was “inactive”.

Q: `CC(=O)c1ccc2c(c1)[C@H](NC(=O)c1ccc(F)cc1)[C@@H](O)C(C)(C)O2` was tested. Which outcome did it give?
A: The outcome was “inactive”.

Q: Which outcome does the source give for `O=C1CCC(N2C(=O)c3ccccc3C2=O)C(=O)N1` (stereo not given) here?
A: The outcome was “inactive”.

Q: How did the outcome turn out when `CC(=O)OCCC(C)C` was run?
A: The outcome was “inactive”.

Q: How did the outcome turn out when `COCCOCCOCCOC` was run?
A: The outcome was “inactive”.

Q: For `Oc1ccc2c(c1)-c1ccccc1C2`, which outcome is on record?
A: The outcome was “inactive”.

Q: `CCCCC(CC)COC(=O)CCCCCCCCC(=O)OCC(CC)CCCC` (stereo not given) was tested. Which outcome did it give?
A: Its outcome is “inactive”.

Q: With `CCCN(C1CCN(C(=O)C2CCNCC2)CC1)[C@@H]1CCc2ccc(OC)cc2C1` as the molecule, how does the outcome read?
A: Its outcome is “inactive”.

Q: How did the outcome turn out when `COC(=O)c1c(Cl)c(Cl)c(C(=O)OC)c(Cl)c1Cl` was run?
A: The outcome was “inactive”.

Q: How did the outcome turn out when `Nc1ccc(Nc2ccccc2)cc1` was run?
A: Its outcome is “inactive”.

Q: With `O=C(O)c1cccc(N(Cc2cccnc2)c2ccc(OC(F)F)c(OC(F)F)c2)c1` as the molecule, how does the outcome read?
A: Its outcome is “inactive”.

Q: `CCCCCCCCCCCCCCCO` was tested. Which outcome did it give?
A: The outcome was “inactive”.

Q: How did the outcome turn out when `Cc1ccc(C)c(O)c1` was run?
A: Its outcome is “inactive”.

Q: `O=C(NS(=O)(=O)/C=C/c1ccccc1)c1ccc(F)cc1Cl` was tested. Which outcome did it give?
A: Its outcome is “inactive”.

Q: `CC(=O)OC[C@H]1O[C@@](COC(C)=O)(O[C@H]2O[C@H](COC(C)=O)[C@@H](OC(C)=O)[C@H](OC(C)=O)[C@H]2OC(C)=O)[C@@H](OC(C)=O)[C@@H]1OC(C)=O` was tested. Which outcome did it give?
A: The outcome was “inactive”.

Q: With `Cn1c(=O)c2c(ncn2C)n(C)c1=O` as the molecule, how does the outcome read?
A: Its outcome is “inactive”.

Q: For `CCn1nc(Cc2ccccc2)cc1C1CCN(C[C@H]2C[C@H](N(C)[C@@H](C(=O)O)C(C)C)C[C@@H]2c2cccc(F)c2)CC1`, which outcome is on record?
A: The outcome was “inactive”.

Q: Which AC50 does the source give for `O=C(CCCCCCCCc1cccnc1)N1CCC(C=C(c2ccccc2)c2ccccc2)CC1` here?
A: The AC50 was 15.5 µM (active).

Q: Which outcome does the source give for `C=CC(=C)CCC=C(C)C` here?
A: The outcome was “inactive”.

Q: For `COc1ccc2sc(C(=O)Nc3nnn[nH]3)c(OC(C)C)c2c1`, which AC50 is on record?
A: Its AC50 is 25.4 µM (active).

Q: How did the outcome turn out when `O=P(OC(CCl)CCl)(OC(CCl)CCl)OC(CCl)CCl` was run?
A: The outcome was “inactive”.

Q: For `Fc1ccccc1[C@@H](F)COC1CCC(Nc2ncnc3[nH]ncc23)CC1` (stereo not given in full), which outcome is on record?
A: Its outcome is “inactive”.

Q: For `O=C1CCCCCN1`, which outcome is on record?
A: The outcome was “inactive”.

Q: How did the outcome turn out when `CCN(C(=O)c1cc(C)cc(OC[C@H](C)Nc2ccncc2)c1)C(C)C` was run?
A: The outcome was “inactive”.

Q: `Clc1nc(Cl)c(Cl)c(Cl)c1Cl` was tested. Which outcome did it give?
A: The outcome was “inactive”.

Q: `CCOC(=O)COc1ccc2c(c1)CC(NCC(O)c1cccc(Cl)c1)CC2` (stereo not given) was tested. Which outcome did it give?
A: The outcome was “inactive”.
